Screens from PubChem BioAssay.
PGE2 EP2 inh: human EP2 receptor antagonists, primary screen, TR-FRET cAMP, C6 glioma cells | Prostaglandin E2 receptor EP2 subtype (Homo sapiens), P43116 | C6 glioma cells expressing human EP2; cells stimulated with saturating PGE2 | inhibition, % at 25 µM | 0.52% of 260,000 active;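 active = percent inhibition above 40 after rounding to a whole number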;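 also: rat C6 glioma host cells with rolipram phosphodiesterase inhibitor present; the protocol text gives 20 µM as final concentration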
Target sequence (P43116 whole entry, looked up): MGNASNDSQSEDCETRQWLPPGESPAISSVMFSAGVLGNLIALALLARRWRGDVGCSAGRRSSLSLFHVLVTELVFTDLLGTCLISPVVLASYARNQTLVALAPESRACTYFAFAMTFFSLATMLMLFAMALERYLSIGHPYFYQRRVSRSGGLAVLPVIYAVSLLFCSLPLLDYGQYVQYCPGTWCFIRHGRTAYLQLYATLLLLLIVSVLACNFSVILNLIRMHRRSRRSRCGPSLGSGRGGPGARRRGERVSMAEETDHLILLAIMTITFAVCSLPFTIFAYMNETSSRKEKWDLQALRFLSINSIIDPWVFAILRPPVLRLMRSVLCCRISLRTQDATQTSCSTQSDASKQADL
S1P4 ag: S1P4 receptor agonists, primary screen, cell-based; Sphingosine 1-phosphate receptor 4 (Homo sapiens), O95977; S1P4-expressing cell line, agonist reporter assay; activation, % at 4.98 µM; 0.35% of 220,000 active; AID 1509, 2009; in the data active = activation above about 11%;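 also: 0% = DMSO vehicle and 100% = reference agonist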
S1P3 antag: S1P3 receptor antagonists, primary screen, cell-based; AID 485, 2006; inhibition, % at 4.98 µM; CHO S1P3 NFAT-BLA reporter, FRET fluorescence, antagonist mode; 0.27% of 170,000 active;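 active = inhibition above the plate cutoff, the mean inhibition of test wells on that plate plus 3 SD, cut at about 28% in these data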;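 also: cells challenged with S1P at its EC80 of 0.8 µM; blue over green emission ratio from cleaved BLA substrate after 4 h stimulation; 0% = S1P-stimulated wells and 100% = unstimulated DMSO-only wells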
EP2 mod: EP2 receptor modulators, cAMP readout, primary screen, cell-based, HTRF cAMP, PGE2 stimulation. induction, % at 25 µM. 0.83% of 260,000 active. AID 940, 2007. EP2-expressing cells, cAMP HTRF FRET, PGE2 co-stimulation;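 active = compounds whose cAMP rise, as percent of the full-agonist control response, exceeds 60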;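 also: rat C6 glioma line stably carrying human EP2 under a CMV promoter; the protocol text gives 20 µM as final concentration; 100% = response of wells given 1 µM PGE2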
S1P4 antagonist: S1P4 receptor antagonists, primary screen, cell-based; 0.26% of 220,000 active; AID 1510, 2009; S1P4-expressing cells, antagonist mode, reporter read-out; inhibition, % at 4.98 µM; in the data active = inhibition above about 29%;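 also: 0% = wells stimulated with agonist and 100% = vehicle wells without agonist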
Starred values were filed as active, the others as inactive; x = not tested or not shown; ! = not active in a repeat. Sampled rows, rich in hits. Any-hit rate of the full collection: about 2%.

SMILES	PGE2 EP2 inh	S1P4 ag	S1P3 antag	EP2 mod	S1P4 antagonist
CCCCCc1nc2c(c(=O)c3ccccc3n2C)c(=O)n1C1CCCCCC1	121*	1	-4	-14	-13
Cn1ccnc1C1(O)CC2CCC(C1)N2CC(C)(C)CN1CCOCC1 (stereo not given)	2	x	x	-9	x
Cc1cc(C)cc(N2C(=O)NC(=O)/C(=C\C=C\c3ccco3)C2=O)c1	87*	9	5	-81	-1
CCCn1nc(CC(=O)N(C)CCN2CCCCC2)c2ccccc2c1=O	6	x	x	-8	x
Cc1ccccc1-n1nc(C)c(CC(=O)N(CCN(C)C)Cc2cccnc2)c1C	8	x	x	-14	x
CC(=O)Nc1cccc(NC(=O)CN2C3CCC2CC(O)(c2nccn2C)C3)c1 (stereo not given)	x	x	x	-18	x
C=Cn1cc(CN2C3CCC2CC(O)(c2ccc(OC)cc2)C3)c(C)n1 (stereo not given)	6	x	x	-17	x
c1ccc(C2OCCN3CCCCC23)cc1 (stereo not given)	7	241*	0	2	2
Cc1ccc(N2C(=O)NC(=O)/C(=C/C=C/c3ccco3)C2=O)cc1	114*	-1	0	-11	-5
C[C@]12Cc3cnc(-c4ccccc4)nc3C[C@@H]1CC[C@H]1[C@H]2CC[C@@]2(C)[C@H]1CC[C@]2(C)O	49*	x	x	0	x
CC1=NN(c2ccccc2)C(=O)[C@H]1N=Nc1ccc([As](=O)(O)O)c(O)c1	43*	x	x	46	x
CC[C@@H]1[C@@H]2Cc3ccc(O)cc3[C@@]1(CC)CCN2C	52*	x	x	14	x
Cn1c(O)c(C=NCc2ccco2)c(=O)n(C)c1=O	4	-3	x	3	12
COc1ccc(CC(=O)N(CCN(C)C)C2CCN(C)CC2)cc1C	5	x	x	-27	x
Cn1ncnc2c(=O)n(C)c(=O)nc1-2	17	x	105*	x	x
O=C1NC(=O)N(Cc2ccc(F)cc2)C(=O)/C1=C\C=C\c1ccco1	78*	0	-12	-71	6
NC(Cc1ccccc1)c1ccc2c(c1)OCCO2 (stereo not given)	11	x	x	-69	x
CCc1ncc(CN(CCc2ccccc2)Cc2cccs2)cn1	4	x	x	35	x
CCCc1ncc(CN2C3CCC2CC(O)(c2ccc(F)cc2)C3)cn1 (stereo not given)	2	x	x	-10	x
O[C@H](CN1CC1)[C@@H](O)CN1CC1	42*	x	x	22	x
COc1ccc(-c2nc(C)sc2CC(=O)N(C)CCN(C)C)cc1OC	3	x	x	-14	x
C[C@]12CC(=CO)C(=O)C[C@@H]1CC[C@@H]1[C@@H]2CC[C@@]2(C)[C@H]1CC[C@]2(C)O	x	2	-8	x	7
O=C(Nc1ccccc1)c1c(O)c2c(n(Cc3ccco3)c1=O)CCCC2	4	1	4	65*	0
O=C1NC(=S)NC(=O)C1=Cc1cccc2cc3ccccc3cc12	98*!	1	2	-42	4
O=S(=O)(Nc1nccs1)c1ccc([As](=O)(O)O)cc1	12	x	x	11	x
SMILES	PGE2 EP2 inh	S1P4 ag	S1P3 antag	EP2 mod	S1P4 antagonist
CC(=O)OC1=CC2=CC[C@H]3[C@@H]4CCC(=O)[C@@]4(C)CC(=O)[C@]3(S)[C@]2(C)CC1	63*	x	x	-1	x
CC(C)(C)c1cc(CCC(=O)O)cc(C(C)(C)C)c1O (tested in a mixture with another compound)	6	x	x	12	x
c1ccc2c([C@@H]3CCN(CCN4CCOCC4)C3)c[nH]c2c1	53*	x	x	13	x
CCCN1CCc2cc(O)cc3c2[C@H]1Cc1ccc(O)c(O)c1-3	77*!	x	x	9	x
CC1=CC(=O)c2c(O)cccc2C1=O	79*	x	x	-34	x
C[C@H](Br)CN(C[C@H](C)Br)c1ccc2c(c1)Cc1ccccc1-2	57*	x	x	-27	x
CN(C)C(=S)SSC(=S)N(C)C	125*	-2	-14	-37	23
COCCNC(=O)c1c(NC(=O)c2ccco2)n(Cc2ccccc2)c2nc3ccccc3nc12	7	0	-52	38	-20
C[C@@H]1[C@H]2C=C[C@@H]1[C@H](c1c3ccc(=O)c(O)c-3oc3c(O)c(O)ccc13)[C@@H]2C(=O)O	45*	x	x	-10	x
O=C1C(Cl)=C(Cl)C(=O)C(Cl)=C1Cl	109*	x	x	-36	x
Cc1ccc(C=C2C(=O)NC(=S)NC2=O)o1	114*	x	x	-106	x
c1ccc(-c2cc(-c3ccccc3)[n+](-c3ccccc3)c(-c3ccccc3)c2)cc1	64*	-1	12	-78	15
CN1CCN(C2CC3(C)C(CCC4C3CCC3(C)C(O)C(N5CCN(C)CC5)CC43)CC2O)CC1 (stereo not given)	4	x	x	-36	x
Cc1ccc(CN2CCNCC2)cc1	16	x	x	-25	x
Cn1c(=O)c2[nH]cnc2n(C)c1=O.[CH2-][C@H](Cc1cccc2cc(C(=O)O)c(=O)oc12)OC.[Hg].[OH-]	59*	x	x	29	x
COc1ccccc1CNC(=O)CN1C2CCC1CC(O)(c1ccco1)C2 (stereo not given)	x	x	x	-4	x
Cc1cc[c]([Sb]2[O][C@H]([C@H](O)[C@H](O)C(=O)O)[C@@H](CO)[O]2)cc1	49*	x	x	19	x
Nc1ccccc1O.O.O=C(O)[C@H]1[O][Sb][O][C@H]1C(=O)O	54*	x	x	-4	x
CCCN1CCC[C@@H]2Cc3nc(N)ncc3C[C@H]21	15	x	x	66*	x
CCc1ccc(N2C(=O)NC(=O)/C(=C\C=C\c3ccco3)C2=O)cc1	61*	1	1	-29	7
Cc1cc(C)c2[nH]c(=O)c(CN(CCCO)C3(c4nnnn4C4CCCCC4)CCCCC3)cc2c1	12	x	x	20	x
C#CCOc1cccc(CN2C3CCC2CC(O)(c2nccn2C)C3)c1 (stereo not given)	2	x	x	7	x
CN(C)c1ccc(-[n+]2c(-c3ccccc3)cc(-c3ccccc3)cc2-c2ccccc2)cc1	7	-4	3	-45	20
C[N+]1([O-])[C@@H]2CC(OC(=O)[C@@H](CO)c3ccccc3)C[C@H]1[C@H]1O[C@H]12 (stereo not given in full)	49*	x	x	29	x
COCCc1ncc(CN2C3CCC2CC(O)(c2ccc(F)cc2)C3)cn1 (stereo not given)	2	x	x	-132	x
Cc1ccccc1C(=O)NC(Oc1ccccc1)C(Cl)(Cl)Cl (stereo not given)	5	3	5	63*	4
COc1cc2c(cc1O)C[C@@H]1c3c(cc(O)c(OC)c3-2)CCN1C	13	x	x	-10	x
